Screens: PubChem, National Center for Advancing Translational Sciences (NCATS)
HCV inh: qHTS Assay for Inhibitors of Hepatitis C Virus (HCV); 340,000 compounds, 3.4% hits; Huh7.5.1 HCVcc-Cre infection, luciferase reporter, 44 h; AID 651820, 2012; Potency, µM (titrated, usually from 41.8 µM), actives largely listed as inhibitors
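Infectious HCVcc-Cre (~0.5 moi) was added to cells just after compound, with cells seeded 4 h earlier at 1,000 per well. Luciferase activity after 44 h culture reported infection; substrate was incubated 15 min at room temperature before reading.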
Pf growth 96h: Primary qHTS for delayed death inhibitors of the malarial parasite plastid, 96 hour incubation; P. falciparum luciferase reporter growth, 96 h; Potency, µM (series often up to 28.7 µM), usual class: inhibitors; 320,000 compounds, 6.9% hits; AID 504834, 2011
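Two parasite generations (96 h, 37 C, 5% CO2) of compound exposure in infected erythrocytes (0.05% parasitemia, 2% hematocrit). Luciferase-reporter P. falciparum; decreased luminescence indicates inhibited growth, aimed at apicoplast-acting delayed death.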
Pf growth 48h: Primary qHTS for delayed death inhibitors of the malarial parasite plastid, 48 hour incubation | Potency, µM (highest dose often 28.7 µM), usual class: inhibitors | P. falciparum luciferase growth in erythrocytes, 48 h | 310,000 compounds, 5.9% hits
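Luciferase-expressing P. falciparum in infected erythrocytes (2% hematocrit, 0.1% parasitemia final) in RPMI 1640/0.5% Albumax were exposed to compound for 48 hours at 37 C, 5% CO2; growth read as luminescence.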
AMA1-RON2 inh: qHTS for Inhibitors of AMA1-RON; Towards Development of Antimalarial Drug Lead: Primary Screen. Potency, µM (series often up to 58.2 µM), hits mostly inhibitors. AlphaScreen AMA1-biotinylated RON2 peptide binding. 360,000 compounds, 0.2% hits. Plasmodium falciparum AMA1 (3D7) - RON2 peptide interaction; also: nearly all actives have a fitted effect of over 45% in size
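AMA1 (3D7) with his tag at 25 nM final met compounds first, then biotinylated RON2 peptide at 25 nM; detection used donor plus acceptor beads, 10 µg/mL apiece, read by AlphaScreen after 30 min at room temperature.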
NS1 inh: qHTS Assay for Inhibitors of Influenza NS1 Protein Function | Potency, µM (top dose mostly 46.1 µM) | 270,000 compounds, 0.4% hits | AID 2326, 2010; calls by dose curve; also: actives are rising curves; nearly all actives have a fitted effect of over 50% in size
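Recovery from NS1-induced slow growth read by OD600 in budding yeast switched to galactose assay medium (pH 6.0, -URA) at 1:100 dilution. Compound 23 nl per well; the matching strain lacking NS1 serves as control.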
SARS PLP yeast: qHTS of Yeast-based Assay for SARS-CoV PLP; S. cerevisiae expressing SARS-CoV PLpro, growth rescue; Potency, µM (doses to about 32.9 µM), usual class: activators; 330,000 compounds, 0.19% hits; calls by dose curve; also: nearly all actives have a fitted effect of over 55% in size
A number is an active result; n = inactive; u = inconclusive; x = not tested or not shown; [ ] = remark or other dose. Only some compounds are listed: those with a hit (about 12% of all), similar ones and a draw of the others. Unless noted, calls follow the shape of the dose curve; as a rule, active = well fitted curve in the direction sought with a large enough effect; inconclusive = small, poorly fitted or top-dose-only effect, or another doubt; inactive = no such curve, though single readings can be large; an effect the other way counts as inactive or inconclusive.

SMILES	HCV inh	Pf growth 96h	Pf growth 48h	AMA1-RON2 inh	NS1 inh	SARS PLP yeast
C#CCOCCOCCOCCNc1nc(N2CCN(C(=O)CCCCCCCCCCNC(=O)[C@H](CO)n3cc(CCCSC)nn3)CC2)nc(N2CCN(C(=O)CCCCCCCCCCNC(=O)[C@H](CCCCN)n3cc(C[C@@H](C)CC)nn3)CC2)n1	u	1.9µM	1.3µM	x	x	n
CCCC(c1nnnn1CCOC)N(Cc1cc2cc(C)c(C)cc2[nH]c1=O)CC1CCCO1 (centres undefined)	n	u	u	n	n	n
CCCC(=O)Nc1cccc(NC(=O)c2ccc([N+](=O)[O-])cc2Cl)c1	7.9µM	n	n	n	n	n
CCN1CCN(Cc2cc(=O)oc3ccc(Cl)cc23)CC1	n	n[5.75 µM]	n	n	n	n
Oc1ccc(Nc2ccc3ccccc3c2)cc1	n	x	x	14.1µM	x	x
Cc1cc(N2CCCC2=O)ccc1S(=O)(=O)NC1CCCCC1	n	n	n	n	n	n
CN(Cc1nc2c(s1)CCCC2)C(=O)CCc1nnc(-c2ccccc2)o1	n	9.3µM	n	n	n	n
O=C(CN1CCC(NC(=O)c2ccco2)CC1)Nc1ccccc1[N+](=O)[O-]	x	u	u	x	n	n
O=C(COc1ccc(C(=O)c2ccccc2)cc1)Nc1cccnc1	6.31µM	u	n	n	n	n
CCN(CC)CCNC(=O)CCn1c(=S)[nH]c2cc3c(cc2c1=O)OCO3	n	n	n	n	u	n
COC1=CC(=O)C(OC)=C(OC)C1=O	u	x	x	n	x	x
COC(=O)c1sc2nc(SCc3cccc(Cl)c3)n(N)c(=O)c2c1C	u	9.3µM	n	n	n	u
CC(OC(=O)c1ccc(NC(=O)CC#N)cc1)C(=O)NC(c1ccccc1)c1ccccc1 (centres undefined)	n	x	x	n	x	n
COc1ccc(-c2cc3ccccc3nc2N)cc1OC	11.2µM	u	n[0.00184 µM]	n	n	n
O=C(c1cc2cc(F)ccc2[nH]1)N1CCN(C(=O)c2ccco2)CC1	n	u	u	n	n	n
COc1ccccc1NC(=O)COC(=O)C1CC2CCCC(C1)C2=O (centres undefined)	n	x	x	n	x	n
O=C(Cc1c(Cl)cccc1Cl)OCc1ccccn1	n	u	u	n	n	n
CCCN1CCc2c(sc3nc(SC)n(-c4ccccc4)c(=O)c23)C1	u	0.74µM	0.93µM	n	n	n
Cn1c(=O)c2c(SCC(=O)N3CCCC3)nc(CC(C)(C)C)nc2n(C)c1=O	n	13µM	n	n	n	u
COc1ccccc1NC(=O)c1ccc(NC(=O)COC(=O)C(C)C)cc1	n	6.57µM	7.38µM	n	n	n
Cn1ncc([N+](=O)[O-])c1C(=O)Nc1ccc(-c2nc3ccccc3o2)cc1	n	4.65µM	n	n	x	n
COc1cc2oc(=O)cc(CN3CCN(C(C)=O)CC3)c2cc1Cl	x	x	x	n	x	x
Cc1cc2cc(CCNC(=O)c3ccc(S(=O)(=O)N4CCOCC4)cc3)c(=O)[nH]c2cc1C	u	8.3µM	u	n	n	n
Cc1ccc2nc(C)cc(C(=O)N3CCCC(CO)(Cc4ccccc4C)C3)c2c1 (centres undefined)	n	u	u	n	n	n
CC1CCN(CCNC(=O)c2ccc3c(=O)n(Cc4ccc(Cl)cc4)c(=S)[nH]c3c2)CC1	6.31µM	n	3.7µM	n	n	n
SMILES	HCV inh	Pf growth 96h	Pf growth 48h	AMA1-RON2 inh	NS1 inh	SARS PLP yeast
O=[N+]([O-])c1ccc(N/N=C/c2ccc(OCc3cccc4ccccc34)cc2)nc1	n	7.38µM	u	n	x	n
CCCCCC1CCC(C(=O)NCCN2CCOCC2)CC1 (centres undefined)	n	u	n	n	n	n
CCC(C)C(=O)Nn1c(C2CC2)nc2cc(OC)c(OC)cc2c1=O (centres undefined)	n	u	n	n	x	n
Cc1ccc(CCC(=O)Nc2ccccc2C(=O)O)o1	n	n	n	n	n	n
COc1cccc(-c2cc(C(=O)Nc3nc4ccccc4s3)c3ccccc3n2)c1	u	u	u	n	n	n
Oc1ccc(Cn2c(-c3ccc(O)cc3)nc3ccccc32)cc1	x	x	x	x	n	x
